# Reference: the supplement of paper PMC8728848
# This excerpt belongs to a sample that is enriched for the strongest signals.
# B1: HHL-1 (Homo sapiens), P07306 (protein)
# chain: TKEYQDLQHLDNEESDHHQLRKGPPPPQPLLQRLCSGPRLLLLSLGLSLLLLVVVCVIGSQNSQLQEELRGLRETFSNFTASTEAQVKGLSTQGGNVGRKMKSLESQLEKQQKDLSEDHSSLLLHVKQFVSDLRSLSCQMAALQGNGSERTCCPVNWVEHERSCYWFSRSGKAWADADNYCRLEDAHLVVVTSWEEQKFVQHHIGPVNTWMGLHDQNGPWKWVDGTDYETGFKNWRPEQPDDWYGHGLGGGEDCAHFTDDGRWNDDVCQRPYRWVCETELDKASQEPPLL
# Assays:
# Assay in all cases: glycan array binding signal (z-score within array); higher = stronger binding
# Settings in all cases: glycan notation: IUPAC condensed, linker removed
# [1] = target: Fuc(a1-2)Gal(b1-3)GlcNAc(b1-3)[Gal(b1-4)[Fuc(a1-3)]GlcNAc(b1-6)]Gal(b1-4)Glc
# How it was run: (§1)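 Glycan array binding is given as a within-array Z-score, which can be read as non-binding when negative. The arrays, 3228 of them, came from the Consortium for Functional Glycomics database and were retained only where the protein sequence was available. Z-scores were averaged across arrays of the same protein sequence at different concentrations or buffers and across linkers.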
# [2] = target: Fuc(a1-2)Gal(b1-4)GlcNAc(b1-2)Man(a1-3)[Fuc(a1-2)Gal(b1-4)GlcNAc(b1-2)Man(a1-6)]Man(b1-4)GlcNAc(b1-4)GlcNAc
# How it was run: as §1
# [3] = target: Fuc(a1-2)[GalNAc(a1-3)]Gal(b1-4)GlcNAc(b1-3)Gal(b1-4)GlcNAc(b1-3)Gal(b1-4)GlcNAc
# How it was run: as §1
# [4] = target: Fuc(a1-2)[GalNAc(a1-4)]Gal(b1-4)GlcNAc
# How it was run: as §1
# Gal(a1-2)Gal = target: Gal(a1-2)Gal
# How it was run: as §1
# [5] = target: Gal(a1-3)[Gal(a1-4)]Gal(b1-4)GlcNAc
# How it was run: as §1
# Gal(a1-4)Gal(b1-4)GlcNAc = target: Gal(a1-4)Gal(b1-4)GlcNAc
# How it was run: as §1
# [6] = target: Gal(b1-4)GlcNAc(b1-6)Gal(b1-4)GlcNAc(b1-6)GalNAc
# How it was run: as §1
# [7] = target: Gal(b1-4)GlcNAc(b1-6)GalNAc
# How it was run: as §1
# Gal3S6S(b1-4)GlcNAc6S = target: Gal3S6S(b1-4)GlcNAc6S
# How it was run: as §1
# GalNAc(b1-3)Gal = target: GalNAc(b1-3)Gal
# How it was run: as §1
# [8] = target: GalNAc(b1-3)Gal(a1-4)Gal(b1-4)GlcNAc
# How it was run: as §1
# [9] = target: GalNAc(b1-3)Gal(a1-4)Gal(b1-4)GlcNAc(b1-3)Gal(b1-4)Glc
# How it was run: as §1
# [10] = target: GlcNAc(a1-4)Gal(b1-4)GlcNAc(b1-3)Gal(b1-4)Glc
# How it was run: as §1
# GlcNAc(b1-6)GalNAc = target: GlcNAc(b1-6)GalNAc
# How it was run: as §1
# Kdn(a2-3)Gal(b1-3)GlcNAc = target: Kdn(a2-3)Gal(b1-3)GlcNAc
# How it was run: as §1
# Kdn(a2-3)Gal(b1-4)GlcNAc = target: Kdn(a2-3)Gal(b1-4)GlcNAc
# How it was run: as §1
# Man(a1-3)[Man(a1-6)]Man = target: Man(a1-3)[Man(a1-6)]Man
# How it was run: as §1
# [11] = target: Man(a1-3)[Man(a1-6)]Man(a1-6)[Man(a1-2)Man(a1-3)]Man(b1-4)GlcNAc(b1-4)GlcNAc
# How it was run: as §1
# [12] = target: Neu5Ac(a2-3)Gal(b1-3)GalNAc
# How it was run: as §1
# [13] = target: Neu5Ac(a2-3)Gal(b1-3)GalNAc(b1-3)Gal(b1-4)GlcNAc
# How it was run: as §1
# [14] = target: Neu5Ac(a2-3)Gal(b1-3)[Neu5Ac(a2-3)Gal(b1-4)]GlcNAc
# How it was run: as §1
# Neu5Ac(a2-3)GalNAc = target: Neu5Ac(a2-3)GalNAc
# How it was run: as §1
# [15] = target: Neu5Ac(a2-6)GlcNAc(b1-4)GlcNAc
# How it was run: as §1
# [16] = target: Neu5Ac(b2-6)Gal(b1-4)GlcNAc
# How it was run: as §1
# Neu5Ac(b2-6)GalNAc = target: Neu5Ac(b2-6)GalNAc
# How it was run: as §1
# [17] = target: Neu5Gc(a2-3)Gal(b1-4)[Fuc(a1-3)]GlcNAc
# How it was run: as §1
# Neu5Gc(a2-6)GalNAc = target: Neu5Gc(a2-6)GalNAc
# How it was run: as §1
binder,measurement,setting,value
B1,glycan array binding signal (z-score),[1],0.628
same,glycan array binding signal (z-score),[2],-0.533
same,glycan array binding signal (z-score),[3],-0.3
same,glycan array binding signal (z-score),[4],7.69
same,glycan array binding signal (z-score),Gal(a1-2)Gal,0.419
same,glycan array binding signal (z-score),[5],0.667
same,glycan array binding signal (z-score),Gal(a1-4)Gal(b1-4)GlcNAc,-0.54
same,glycan array binding signal (z-score),[6],0.262
same,glycan array binding signal (z-score),[7],4.51
same,glycan array binding signal (z-score),Gal3S6S(b1-4)GlcNAc6S,0.503
same,glycan array binding signal (z-score),GalNAc(b1-3)Gal,4.09
same,glycan array binding signal (z-score),[8],5.53
same,glycan array binding signal (z-score),[9],5.52
same,glycan array binding signal (z-score),[10],-0.538
same,glycan array binding signal (z-score),GlcNAc(b1-6)GalNAc,7.59
same,glycan array binding signal (z-score),Kdn(a2-3)Gal(b1-3)GlcNAc,-0.538
same,glycan array binding signal (z-score),Kdn(a2-3)Gal(b1-4)GlcNAc,0.051
same,glycan array binding signal (z-score),Man(a1-3)[Man(a1-6)]Man,-0.472
same,glycan array binding signal (z-score),[11],-0.485
same,glycan array binding signal (z-score),[12],0.366
same,glycan array binding signal (z-score),[13],-0.541
same,glycan array binding signal (z-score),[14],-0.548
same,glycan array binding signal (z-score),Neu5Ac(a2-3)GalNAc,-0.482
same,glycan array binding signal (z-score),[15],0.387
same,glycan array binding signal (z-score),[16],-0.409
same,glycan array binding signal (z-score),Neu5Ac(b2-6)GalNAc,-0.515
same,glycan array binding signal (z-score),[17],0.159
same,glycan array binding signal (z-score),Neu5Gc(a2-6)GalNAc,-0.536
